An excerpt weighted towards active compounds, which were near 4.1% of everything screened.
DAX1 inh-1 – inhibitors of human orphan nuclear receptor DAX1 (NR0B1); P51843; AID 504766; inhibition, % at 6.75 µM; HEK293 Gal4-DAX1 luciferase reporter, luminescence; 0.99% of 340,000 active;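 active = inhibition above the mean over all tested compounds plus 3 SD, cut at about 4.2% in these data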;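 note: 0% = DAX1-transfected cells with DMSO and 100% = empty-vector control cells with DMSO; inhibition shows as a rise in luminescence from relieved DAX1 repression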
Target sequence (P51843 207-470 limits assumed): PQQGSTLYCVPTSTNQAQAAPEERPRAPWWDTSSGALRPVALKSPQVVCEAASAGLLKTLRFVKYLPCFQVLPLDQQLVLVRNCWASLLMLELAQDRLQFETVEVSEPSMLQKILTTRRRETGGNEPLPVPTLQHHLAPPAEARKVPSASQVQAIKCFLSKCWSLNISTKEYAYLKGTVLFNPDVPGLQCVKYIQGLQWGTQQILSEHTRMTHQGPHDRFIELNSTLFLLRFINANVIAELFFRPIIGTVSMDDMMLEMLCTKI
hcDAF12 agonist – H. contortus DAF-12 activation, primary screen | HEK293 hcDAF-12 lit1-tk-luc reporter, luminescence; 0% DMSO, 100% Δ7-dafachronic acid | activation, % at 6.8 µM | 1.4% of 370,000 active | AID 652067;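 active = activation above the mean of all tested compounds plus 3 SD, cut at about 5.5% in these data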;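 note: 100% = response to 3 µM Δ7-dafachronic acid high control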
hgDAF-12 ag – activates the H. glycines DAF-12 receptor ligand-binding domain. HEK293 GAL4-hgDAF12 UAS-luciferase reporter, agonist luminescence; normalized to butyrate control. activation, % at 6.8 µM. 1.8% of 370,000 active. AID 687014;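 active = activation above a cutoff set at the mean of all screened compounds plus 3 SD, cut at about 10% in these data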;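 note: 0% = DMSO wells and 100% = sodium butyrate wells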
DAX1 inh-2 – blocks DAX1 repression of SF-1 activated StAR promoter | 1.1% of 370,000 active | inhibition, % at 6.8 µM | HEK293T StAR-luciferase reporter, SF-1/DAX-1 repression relief;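 active = inhibition above the mean over all tested compounds plus 3 SD, cut at about 3.6% in these data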;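 note: 0% = DAX-1 cells with DMSO and 100% = cells lacking DAX-1 with DMSO; higher inhibition means more luminescence from relief of DAX-1 repression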
ssDAF12 agonist – activates DAF-12 receptor from parasite S. stercoralis; 1% of 370,000 active; activation, % at 6.8 µM; HEK293 ssDAF-12/GRIP1 lit1-tk-luc reporter, luminescence; % of 3 µM dafachronic acid response;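 active = activation above the mean over all tested compounds plus 3 SD, cut at about 0.9% in these data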;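 note: 0% = DMSO-only wells and 100% = 3 µM delta7-dafachronic acid wells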
An asterisk follows results filed as active.

O=C(CN1CCCCCCC1)N/N=C/c1ccccc1F was read as DAX1 inh-1 0, hcDAF12 agonist -1, hgDAF-12 ag 3, DAX1 inh-2 0 and ssDAF12 agonist -1.
For CC(=O)C1(C(=O)NCc2ccccc2)CC(c2ccccc2C(F)(F)F)=NO1 (stereo not drawn) the results were hcDAF12 agonist -2, hgDAF-12 ag 4, DAX1 inh-2 -1 and ssDAF12 agonist -1.
`CC(C)(C)c1ccc(NC(=S)NCc2cccnc2)cc1` gave DAX1 inh-1 5.2*, hcDAF12 agonist -1, hgDAF-12 ag 0, DAX1 inh-2 0 and ssDAF12 agonist -1.
O=C(Nc1cccnc1Oc1ccc(Cl)cc1)c1cccc2ccccc12 was read as DAX1 inh-1 6.0*, hcDAF12 agonist 1, hgDAF-12 ag -1, DAX1 inh-2 0 and ssDAF12 agonist -1.
Cc1cc(=O)nc2c3ccccc3n(CC(=O)NCCC3=CCCCC3)n12 was read as DAX1 inh-1 0, hcDAF12 agonist 4, hgDAF-12 ag 0, DAX1 inh-2 -2 and ssDAF12 agonist 0.
`O=C1CCCC(c2ccccc2)N1` (stereo not drawn) gave DAX1 inh-1 5.2*, hcDAF12 agonist -2, hgDAF-12 ag -2, DAX1 inh-2 1 and ssDAF12 agonist -2.
For CCCNC(=O)C[C@H]1CC[C@H]2[C@@H](COc3ccc(NC(=O)Nc4ccc(C#N)cc4)cc3C(=O)N2C)O1 the results were hcDAF12 agonist 0, hgDAF-12 ag -2, DAX1 inh-2 0 and ssDAF12 agonist -2.
`CC(=O)C1=C(O)C(=O)N(C)C1c1ccccc1[N+](=O)[O-]` (stereo not drawn) gave DAX1 inh-1 2, hcDAF12 agonist 5, hgDAF-12 ag -2, DAX1 inh-2 0 and ssDAF12 agonist 2.0*.
`O=S(=O)(NCc1csc(-c2cccnc2)n1)c1cccs1` gave DAX1 inh-1 0, hcDAF12 agonist 0, hgDAF-12 ag 3, DAX1 inh-2 1 and ssDAF12 agonist 0.9*.
For COc1cccc(CNC(=O)CCC2CCCN(c3cc(C)nc(N)n3)C2)c1 (stereo not drawn) the results were DAX1 inh-1 0, hcDAF12 agonist -2, hgDAF-12 ag -1, DAX1 inh-2 -1 and ssDAF12 agonist -1.
Screening O=C(O)C1Cc2[nH]cnc2C(c2ccccc2O)N1 (stereo not drawn) returned DAX1 inh-1 1, hcDAF12 agonist 6.0*, hgDAF-12 ag 1, DAX1 inh-2 0 and ssDAF12 agonist 0.
COc1ccc(Cc2nc(-c3ccccc3)no2)cc1 was read as DAX1 inh-1 0, hcDAF12 agonist 1, hgDAF-12 ag 13*, DAX1 inh-2 1 and ssDAF12 agonist -1.
Screening C=CCC1(CC=C)CCCN1C(=O)C1CCC(=O)N(CCc2ccccc2)C1 (stereo not drawn) returned DAX1 inh-1 2, hcDAF12 agonist 2, hgDAF-12 ag 10, DAX1 inh-2 1 and ssDAF12 agonist 0.
`Nc1cc(C(F)(F)F)ccc1Nc1ccccc1` gave DAX1 inh-1 0, hcDAF12 agonist 1, hgDAF-12 ag 1, DAX1 inh-2 0 and ssDAF12 agonist 0.9*.
For Cc1nc(SCc2ccccc2)nc2c1CCC2 the results were DAX1 inh-1 2, hcDAF12 agonist 0, hgDAF-12 ag 11*, DAX1 inh-2 3 and ssDAF12 agonist 0.
`CC(C(=O)c1ccccc1)C(O)c1ccccn1` (stereo not drawn) gave DAX1 inh-1 -1, hcDAF12 agonist 1, hgDAF-12 ag 4, DAX1 inh-2 1 and ssDAF12 agonist -1.
Screening O=C(NC1CCCCN(Cc2ccc(Cl)cc2)C1=O)c1ccccc1-c1ccc(Cl)c(Cl)c1 (stereo not drawn) returned hcDAF12 agonist 1, hgDAF-12 ag -1, DAX1 inh-2 0 and ssDAF12 agonist -2.

Screening results deposited in PubChem BioAssay by The Scripps Research Institute Molecular Screening Center.
